According to the supplement of paper PMC10849652:
About 8,800 targets were measured; listed, in parts, are those with a hit and a random draw of the rest. About 0.5% of all pairs of compound and target were hits.

Columns and labels:
Test in all cases: log2 fold change, soluble protein after heating vs DMSO (PISA); higher = thermal stabilisation; K562 lysate, 10 uM; active = over 0.2 and 3.5 SD of the protein, either way, in both replicates (recomputed)
erlotinib = compound: C#Cc1cccc(Nc2ncnc3cc(OCCOC)c(OCCOC)cc23)c1 [erlotinib]
Method in brief: (§1)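 Values give the log-two fold change in thermal stability against solvent controls, from duplicates. Crude K562 extract at 1 mg/mL protein, made by dounce homogenisation in PBS pH 7.4 with 1 mM MgCl2, was treated with 10 μM compound for 30 min. After 3 min heating across 48°C-58°C, aliquots were pooled, adjusted to 0.5% NP-40 at 4°C and centrifuged at 21,000xg for 90 min. The supernatant was measured by TMTpro 16plex LC-MS/MS with channel sums equalised.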

[1] = compound: C/C(=N\NC(=O)C1=CC(=CC=C1)S(=O)(=O)N2CCOCC2)/C3=C(C=CC(=C3)Cl)O
Method in brief: as §1

[2] = compound: C1=CC(=CC=C1C2=NC3=C(N2)C=C(C=C3)C(=O)N)OC4=CC=C(C=C4)Cl
Method in brief: as §1

[3] = compound: C1=CC2=C(C=CC(=C2)/C=C\3/C(=O)NC(=NCC4=CC=CS4)S3)N=C1
Method in brief: as §1

[4] = compound: C1=CC2=NC=CN=C2C=C1/C=C/3\C(=O)NC(=O)S3
Method in brief: as §1

[5] = compound: C1=CC=C(C=C1)C2=NC(=C(N2)C3=CC=NC=C3)C4=CC(=C(C=C4)Cl)O
Method in brief: as §1

[6] = compound: C1=CC=C2C(=C1)C3=NNC4=CC=CC(=C43)C2=O
Method in brief: as §1

[7] = compound: C1CCN(C1)C(=O)NC2=CC=CC(=C2)NC3=NC=C(C(=N3)NCCC4=CN=CN4)Br
Method in brief: as §1

[8] = compound: C1CN(CCC1(CC2=CC=C(C=C2)Cl)N)C3=NC=NC4=C3C=CN4
Method in brief: as §1

IRAK-1-4 Inhibitor I = compound: C1COCCN1CCN2C3=CC=CC=C3N=C2NC(=O)C4=CC(=CC=C4)[N+](=O)[O-] [IRAK-1-4 Inhibitor I]
Method in brief: as §1

ibrutinib = compound: C=CC(=O)N1CCC[C@@H](n2nc(-c3ccc(Oc4ccccc4)cc3)c3c(N)ncnc32)C1 [ibrutinib]
Method in brief: as §1

[9] = compound: CC(=O)c1cnc2ccc(-c3cc(Cl)c(O)c(Cl)c3)nc2c1N[C@H]1CC[C@H](CN(C)C)CC1
Method in brief: as §1

ralimetinib = compound: CC(C)(C)Cn1c(N)nc2ccc(-c3[nH]c(C(C)(C)C)nc3-c3ccc(F)cc3)nc21 [ralimetinib]
Method in brief: as §1

[10] = compound: CC(C)(O)CC(=O)NCCn1ccc2ncnc(Nc3ccc(Oc4cccc(C(F)(F)F)c4)c(Cl)c3)c21
Method in brief: as §1

[11] = compound: CC(C)C1=C2N=C(C=C(N2N=C1)NCC3=CC=CC=C3)NCCCCCCN
Method in brief: as §1

[12] = compound: CC1=C(C(CC(=O)N1)C2=CC=C(C=C2)C(F)(F)F)C(=O)NC3=C(C=C4C(=C3)C=NN4)F
Method in brief: as §1

[13] = compound: CC1=C(C2=C(C=C1)C(=O)C3=CC=CC=C3N2CCCN)C
Method in brief: as §1

[14] = compound: CC1=C(C=C(C=C1)NC(=O)C2=CC(=CC=C2)C(C)(C)C#N)NC3=CC4=C(C=C3)N=CN(C4=O)C
Method in brief: as §1

[15] = compound: CC1=C(C=C(C=C1)NC(=O)C2=CC(=CC=C2)N(C)C)NC(=O)C3=CC=C(C=C3)O
Method in brief: as §1

[16] = compound: CC1=CC=C(C=C1)SC2=C3C=C(SC3=CN=C2)C(=O)N
Method in brief: as §1

Measured: log2 fold change

TJP1 isoform 2 (UniProt Q07157)
Sequence of UniProt Q07157 (Q07157 whole entry, looked up): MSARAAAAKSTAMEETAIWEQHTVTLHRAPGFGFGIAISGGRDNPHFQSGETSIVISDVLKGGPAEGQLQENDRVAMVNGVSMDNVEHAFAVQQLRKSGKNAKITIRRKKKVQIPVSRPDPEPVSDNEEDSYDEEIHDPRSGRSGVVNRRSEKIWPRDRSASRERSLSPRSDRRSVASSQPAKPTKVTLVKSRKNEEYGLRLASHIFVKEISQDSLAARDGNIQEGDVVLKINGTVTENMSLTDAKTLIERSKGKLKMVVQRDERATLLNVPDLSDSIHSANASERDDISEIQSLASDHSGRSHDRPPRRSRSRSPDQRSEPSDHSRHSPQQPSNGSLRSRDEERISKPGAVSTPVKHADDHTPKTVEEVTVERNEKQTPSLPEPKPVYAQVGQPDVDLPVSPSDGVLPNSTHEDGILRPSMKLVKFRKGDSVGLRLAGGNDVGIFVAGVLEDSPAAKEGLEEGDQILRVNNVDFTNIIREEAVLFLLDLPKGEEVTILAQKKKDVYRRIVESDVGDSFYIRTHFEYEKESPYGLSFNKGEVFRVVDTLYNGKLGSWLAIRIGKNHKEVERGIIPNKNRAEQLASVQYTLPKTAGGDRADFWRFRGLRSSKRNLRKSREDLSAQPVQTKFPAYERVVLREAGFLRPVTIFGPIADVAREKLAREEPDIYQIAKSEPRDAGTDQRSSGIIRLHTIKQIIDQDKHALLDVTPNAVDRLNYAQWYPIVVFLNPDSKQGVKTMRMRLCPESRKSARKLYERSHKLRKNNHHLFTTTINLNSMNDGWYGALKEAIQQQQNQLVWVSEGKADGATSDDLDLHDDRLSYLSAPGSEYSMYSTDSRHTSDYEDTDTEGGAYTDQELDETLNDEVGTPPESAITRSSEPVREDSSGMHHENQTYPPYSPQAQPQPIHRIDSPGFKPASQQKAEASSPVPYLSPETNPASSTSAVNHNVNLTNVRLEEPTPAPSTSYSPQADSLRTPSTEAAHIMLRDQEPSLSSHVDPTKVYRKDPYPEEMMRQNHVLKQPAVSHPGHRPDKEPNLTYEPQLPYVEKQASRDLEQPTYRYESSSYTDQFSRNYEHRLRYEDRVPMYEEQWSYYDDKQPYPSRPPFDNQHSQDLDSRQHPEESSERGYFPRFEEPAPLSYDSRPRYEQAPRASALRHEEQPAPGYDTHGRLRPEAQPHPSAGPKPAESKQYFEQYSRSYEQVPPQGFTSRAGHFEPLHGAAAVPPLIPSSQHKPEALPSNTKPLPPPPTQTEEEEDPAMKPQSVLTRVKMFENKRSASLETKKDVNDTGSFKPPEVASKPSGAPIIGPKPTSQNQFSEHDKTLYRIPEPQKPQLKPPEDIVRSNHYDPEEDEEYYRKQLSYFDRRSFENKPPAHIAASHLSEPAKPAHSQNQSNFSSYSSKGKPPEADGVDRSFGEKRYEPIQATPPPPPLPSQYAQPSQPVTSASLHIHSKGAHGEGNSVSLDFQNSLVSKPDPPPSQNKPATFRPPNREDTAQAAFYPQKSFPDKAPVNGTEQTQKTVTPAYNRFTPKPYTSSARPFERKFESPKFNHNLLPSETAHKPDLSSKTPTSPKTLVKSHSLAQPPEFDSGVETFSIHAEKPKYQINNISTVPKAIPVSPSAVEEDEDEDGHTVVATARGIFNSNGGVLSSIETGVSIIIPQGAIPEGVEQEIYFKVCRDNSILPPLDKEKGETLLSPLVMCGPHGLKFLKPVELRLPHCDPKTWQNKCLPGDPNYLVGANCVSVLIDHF
inactive: erlotinib -0.002 | [1] 0 | [2] 0.037 | [3] -0.007 | [4] -0.082 | [5] -0.018 | [6] -0.041 | [7] -0.075 | [8] 0.039 | IRAK-1-4 Inhibitor I 0.015 | ibrutinib 0.019 | [9] -0.001 | ralimetinib -0.007 | [10] -0.041 | [11] 0.036 | [12] 0.002 | [13] -0.025 | [14] 0.015 | [15] 0.016 | [16] -0.014

TPM1 (UniProt H7BYY1)
inactive: erlotinib -0.034 | [1] -0.004 | [2] -0.057 | [3] 0.026 | [4] -0.008 | [5] 0.091 | [6] -0.041 | [7] 0.012 | [8] -0.02 | IRAK-1-4 Inhibitor I -0.071 | ibrutinib -0.002 | [9] -0.018 | ralimetinib -0.035 | [10] 0.068 | [11] 0.037 | [12] -0.027 | [13] 0.023 | [14] -0.045 | [15] 0.039 | [16] -0.034

UFM1 (UniProt P61960)
Sequence of UniProt P61960 (P61960 whole entry, looked up): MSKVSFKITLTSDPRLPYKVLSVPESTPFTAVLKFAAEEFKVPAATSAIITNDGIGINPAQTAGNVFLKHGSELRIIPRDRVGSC
inactive: erlotinib 0.035 | [1] 0.078 | [2] -0.003 | [3] 0.085 | [4] 0.029 | [5] -0.013 | [6] 0.123 | [7] 0.066 | [8] 0.013 | IRAK-1-4 Inhibitor I -0.009 | ibrutinib 0.059 | [9] 0.072 | ralimetinib 0.008 | [10] -0.014 | [11] -0.003 | [12] -0.04 | [13] -0.007 | [14] -0.097 | [15] -0.038 | [16] 0.109

TRMT12 (UniProt Q53H54)
Sequence of UniProt Q53H54 (Q53H54 whole entry, looked up): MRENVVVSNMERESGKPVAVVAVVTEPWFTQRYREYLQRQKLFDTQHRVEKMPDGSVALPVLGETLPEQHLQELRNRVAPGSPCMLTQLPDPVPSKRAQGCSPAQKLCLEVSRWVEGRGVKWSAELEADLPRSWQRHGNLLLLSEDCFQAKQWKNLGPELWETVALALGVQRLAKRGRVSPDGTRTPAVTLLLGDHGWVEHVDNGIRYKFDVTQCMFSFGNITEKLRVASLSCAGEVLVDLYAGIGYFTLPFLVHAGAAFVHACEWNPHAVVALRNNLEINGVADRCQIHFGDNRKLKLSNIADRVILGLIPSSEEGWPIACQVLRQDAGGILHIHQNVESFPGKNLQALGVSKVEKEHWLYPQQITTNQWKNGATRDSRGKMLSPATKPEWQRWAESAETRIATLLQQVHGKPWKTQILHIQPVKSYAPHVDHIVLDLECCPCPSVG
inactive: erlotinib 0.065 | [1] 0.01 | [2] 0.018 | [3] 0.058 | [4] -0.044 | [5] 0.106 | [6] -0.047 | [7] -0.064 | [8] 0.07 | IRAK-1-4 Inhibitor I -0.03 | ibrutinib -0.083 | [9] -0.009 | ralimetinib 0.094 | [10] 0.063 | [11] -0.018 | [12] -0.081 | [13] -0.048 | [14] 0.036 | [15] 0.033 | [16] -0.031

TBC1D23 (UniProt Q9NUY8)
Sequence of UniProt Q9NUY8 (Q9NUY8 whole entry, looked up): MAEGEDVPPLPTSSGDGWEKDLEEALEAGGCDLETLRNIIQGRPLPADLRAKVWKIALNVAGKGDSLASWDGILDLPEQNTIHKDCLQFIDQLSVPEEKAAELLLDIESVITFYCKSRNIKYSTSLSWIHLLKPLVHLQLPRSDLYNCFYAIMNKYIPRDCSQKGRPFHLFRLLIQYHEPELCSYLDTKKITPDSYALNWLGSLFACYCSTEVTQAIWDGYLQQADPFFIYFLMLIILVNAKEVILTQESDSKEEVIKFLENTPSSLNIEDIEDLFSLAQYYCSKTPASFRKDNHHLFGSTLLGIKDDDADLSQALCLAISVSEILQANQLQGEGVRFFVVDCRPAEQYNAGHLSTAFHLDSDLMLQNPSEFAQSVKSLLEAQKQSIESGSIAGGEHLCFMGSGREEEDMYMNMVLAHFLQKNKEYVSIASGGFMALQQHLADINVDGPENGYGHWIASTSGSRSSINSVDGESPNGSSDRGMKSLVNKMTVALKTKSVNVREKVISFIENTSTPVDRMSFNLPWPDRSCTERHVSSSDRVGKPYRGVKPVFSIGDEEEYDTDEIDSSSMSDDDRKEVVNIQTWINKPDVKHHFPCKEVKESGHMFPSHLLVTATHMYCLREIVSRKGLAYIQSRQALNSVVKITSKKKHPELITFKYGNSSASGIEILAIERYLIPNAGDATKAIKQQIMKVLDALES
inactive: erlotinib 0.003 | [1] -0.01 | [2] 0.017 | [3] 0.022 | [4] -0.015 | [5] 0.011 | [6] -0.018 | [7] -0.018 | [8] -0.001 | IRAK-1-4 Inhibitor I 0 | ibrutinib 0.034 | [9] 0.002 | ralimetinib 0.004 | [10] -0.021 | [11] 0.03 | [12] 0.032 | [13] -0.05 | [14] 0.014 | [15] 0.012 | [16] -0.012

TUBB3 (UniProt Q13509)
Sequence of UniProt Q13509 (Q13509 whole entry, looked up): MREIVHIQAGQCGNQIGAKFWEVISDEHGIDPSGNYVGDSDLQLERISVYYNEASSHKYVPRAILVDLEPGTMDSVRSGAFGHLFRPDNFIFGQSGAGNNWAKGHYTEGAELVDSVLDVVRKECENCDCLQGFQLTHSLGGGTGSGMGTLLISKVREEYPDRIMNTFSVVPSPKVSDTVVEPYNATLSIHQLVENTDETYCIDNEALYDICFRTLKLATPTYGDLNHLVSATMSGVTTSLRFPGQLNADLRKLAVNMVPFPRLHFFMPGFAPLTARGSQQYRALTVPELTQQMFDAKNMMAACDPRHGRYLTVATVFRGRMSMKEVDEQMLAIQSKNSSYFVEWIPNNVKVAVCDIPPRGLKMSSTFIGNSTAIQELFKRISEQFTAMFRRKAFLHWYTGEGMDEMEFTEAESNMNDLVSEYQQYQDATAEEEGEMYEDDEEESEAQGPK
inactive: erlotinib 0.025 | [1] -0.089 | [2] 0.016 | [3] -0.004 | [4] 0.001 | [5] -0.019 | [6] -0.025 | [7] 0.018 | [8] 0.03 | IRAK-1-4 Inhibitor I 0.006 | ibrutinib 0.003 | [9] 0.009 | ralimetinib 0.022 | [10] -0.019 | [11] 0.025 | [12] 0.013 | [13] 0.005 | [14] -0.007 | [15] 0.015 | [16] 0.019

TIAL1 isoform 2 (UniProt Q01085)
Sequence of UniProt Q01085 (Q01085 whole entry, looked up): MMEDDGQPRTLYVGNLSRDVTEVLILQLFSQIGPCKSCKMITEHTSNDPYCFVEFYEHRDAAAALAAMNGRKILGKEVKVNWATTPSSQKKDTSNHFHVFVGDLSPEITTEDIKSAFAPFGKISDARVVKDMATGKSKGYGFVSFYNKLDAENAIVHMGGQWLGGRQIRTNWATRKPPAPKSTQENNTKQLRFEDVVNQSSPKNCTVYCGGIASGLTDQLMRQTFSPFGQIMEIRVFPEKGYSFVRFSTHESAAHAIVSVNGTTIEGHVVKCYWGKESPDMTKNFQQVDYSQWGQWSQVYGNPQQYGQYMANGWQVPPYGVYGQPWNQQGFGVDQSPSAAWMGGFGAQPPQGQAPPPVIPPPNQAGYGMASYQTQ
inactive: erlotinib 0.015 | [1] -0.001 | [2] 0.023 | [3] -0.015 | [4] -0.019 | [5] -0.035 | [6] 0.059 | [7] 0 | [8] 0.017 | IRAK-1-4 Inhibitor I 0.058 | ibrutinib 0.018 | [9] -0.004 | ralimetinib -0.063 | [10] -0.001 | [11] -0.001 | [12] 0.049 | [13] 0.015 | [14] -0.167 | [15] -0.06 | [16] -0.012

TRIP13 (UniProt Q15645)
Sequence of UniProt Q15645 (Q15645 whole entry, looked up): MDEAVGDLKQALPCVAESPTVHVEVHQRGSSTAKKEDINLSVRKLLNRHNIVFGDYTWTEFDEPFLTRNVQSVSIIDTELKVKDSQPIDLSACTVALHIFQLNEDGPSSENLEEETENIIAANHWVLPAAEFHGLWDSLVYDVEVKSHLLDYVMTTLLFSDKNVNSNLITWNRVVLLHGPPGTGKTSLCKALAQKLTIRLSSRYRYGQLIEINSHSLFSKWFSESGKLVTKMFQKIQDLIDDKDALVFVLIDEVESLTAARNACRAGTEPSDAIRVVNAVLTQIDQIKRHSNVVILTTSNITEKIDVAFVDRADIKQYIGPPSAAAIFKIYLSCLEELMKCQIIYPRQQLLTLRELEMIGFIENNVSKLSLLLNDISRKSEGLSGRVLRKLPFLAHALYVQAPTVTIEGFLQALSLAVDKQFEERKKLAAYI
inactive: erlotinib 0.034 | [1] -0.117 | [2] 0.007 | [3] 0.04 | [4] -0.034 | [5] 0.009 | [6] -0.038 | [7] 0 | [8] -0.002 | IRAK-1-4 Inhibitor I 0.005 | ibrutinib -0.025 | [9] -0.013 | ralimetinib 0.039 | [10] 0.023 | [11] -0.022 | [12] -0.004 | [13] 0.006 | [14] 0.029 | [15] 0.045 | [16] 0.001

UFSP2 (UniProt Q9NUQ7)
Sequence of UniProt Q9NUQ7 (Q9NUQ7 whole entry, looked up): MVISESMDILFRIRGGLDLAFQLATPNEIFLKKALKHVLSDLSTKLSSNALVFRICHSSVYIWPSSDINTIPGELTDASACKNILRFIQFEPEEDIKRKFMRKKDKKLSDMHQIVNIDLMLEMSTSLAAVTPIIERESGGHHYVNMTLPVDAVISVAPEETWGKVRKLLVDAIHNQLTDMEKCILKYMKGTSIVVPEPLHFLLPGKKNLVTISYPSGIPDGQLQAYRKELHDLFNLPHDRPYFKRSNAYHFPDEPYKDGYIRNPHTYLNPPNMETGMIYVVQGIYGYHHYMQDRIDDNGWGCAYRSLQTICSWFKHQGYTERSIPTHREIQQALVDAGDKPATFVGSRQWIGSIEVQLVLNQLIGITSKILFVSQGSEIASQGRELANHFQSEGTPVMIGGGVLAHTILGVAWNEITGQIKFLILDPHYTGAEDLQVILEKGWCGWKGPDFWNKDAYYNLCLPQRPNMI
inactive: erlotinib -0.04 | [1] -0.034 | [2] 0.028 | [3] 0.098 | [4] -0.015 | [5] -0.042 | [6] -0.055 | [7] -0.026 | [8] -0.037 | IRAK-1-4 Inhibitor I 0.023 | ibrutinib 0.004 | [9] -0.005 | ralimetinib 0.023 | [10] -0.004 | [11] -0.023 | [12] 0.01 | [13] 0.005 | [14] -0.036 | [15] -0.003 | [16] -0.006

TCAF2 (UniProt A6NFQ2)
inactive: erlotinib -0.006 | [1] -0.218 | [2] -0.003 | [3] -0.059 | [4] -0.038 | [5] -0.027 | [6] -0.033 | [7] -0.022 | [8] -0.047 | IRAK-1-4 Inhibitor I -0.005 | ibrutinib 0.009 | [9] -0.009 | ralimetinib 0.078 | [10] -0.017 | [11] 0.013 | [12] 0.022 | [13] 0.055 | [14] -0.005 | [15] -0.021 | [16] 0.063

TTC37 (UniProt Q6PGP7)
inactive: erlotinib 0.05 | [1] -0.148 | [2] 0.07 | [3] -0.014 | [4] -0.069 | [5] -0.187 | [6] -0.068 | IRAK-1-4 Inhibitor I 0.051 | ibrutinib 0.012 | [9] 0.047 | ralimetinib -0.024 | [10] 0.012 | [11] -0.012 | [12] -0.019 | [13] -0.188 | [14] 0.154 | [15] -0.043 | [16] -0.15
